According to PubChem BioAssay (NCATS):
Records with an inconclusive call do not appear. Calls of active or inactive are those of the source. Calls come from the whole dose curve; as a rule, active = well fitted curve in the direction sought with a large enough effect; inconclusive = small, poorly fitted or top-dose-only effect, or another doubt; inactive = no such curve, though single readings can be large; an effect the other way counts as inactive or inconclusive.

What was measured:
[1] = MultiTox-Fluor Cytotoxicity Assay - LYMP1-001 - Live Cells (AID 947)
[2] = Cell Viability - LYMP1-002 - Assay at 16 hr (AID 948)
Outline: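 LYMP1-002 human lymphoblastoid cells, 2500/well; 5 hr 37 C; cpd 16 hr 37 C; CellTiter-Glo 30 min RT; luminescence (ATP). Concentration-response, Hill-fit AC50. Pos ctrl tetraoctylammonium bromide.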

[3] = MultiTox-Fluor Cytotoxicity Assay - LYMP1-002 - Live Cells (AID 955);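 note: cells exposed to compound for 16 hours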
Outline: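 Cells were seeded at 2500 per well and incubated 5 hr. Compounds were then added for 16 hr at 37 C, followed by MultiTox-Fluor reagent for 60 min at room temperature and fluorescence reading of viable-cell protease signal.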

[4] = MultiTox-Fluor Cytotoxicity Assay - LYMP1-002 - Dead Cells (AID 960); note: nearly all actives have a fitted effect of over 60% in size
Outline: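 Cells were plated, rested 5 hr, then treated with compound dilution series for 16 hr at 37 C. After adding substrate reagent and 60 min at room temperature, dead-cell protease fluorescence gave concentration-response curves fitted by the Hill equation.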

[5] = MultiTox-Fluor Cytotoxicity Assay - LYMP1-003 - Dead Cells (AID 961); note: nearly all actives have a fitted effect of over 70% in size
Outline: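 Dead-cell protease release, detected as bis-AAF-R110 fluorescence at 485/520 nm, was measured in LYMP1-003 cells after 16 h compound treatment at 37 C. AC50 values came from Hill-modeled qHTS curves normalized to DMSO (0%) and 15 uM tetraoctylammonium bromide (100%).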

[6] = MultiTox-Fluor Cytotoxicity Assay - LYMP1-003 - Live Cells (AID 962);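 note: cells exposed to compound for 16 hours at 37 °C; cytotoxic hits lower the live-cell protease signal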
Outline: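 Acute cytotoxicity is scored as a drop in live-cell protease activity in human lymphoblastoid LYMP1-003 cells after 16 hr compound exposure at 37 C. AC50 values come from Hill-equation modelling of concentration-response data.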

[7] = Cell Viability - LYMP1-003 - Assay at 24 hr (AID 963)
Outline: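 Cytotoxicity is scored as a concentration-dependent fall in ATP-linked luciferase signal in human lymphoblastoid LYMP1-003 cells treated 24 hr at 37 C in complete culture medium.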

[8] = Cell Viability - LYMP1-003 - Assay at 40 hr (AID 964); note: series mostly up to about 92 µM; nearly all actives have a fitted effect of over 60% in size
Outline: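 Luminescent ATP signal (CellTiter-Glo) served as the viability read-out after 40 hr compound treatment of human lymphoblastoid LYMP1-003 cells at 37 C. Decreases in ATP were fitted with the Hill equation to give AC50.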

[9] = Cell Viability - LYMP2-003 (AID 965);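 note: cells exposed to compounds for 24 h before reading; nearly all actives have a fitted effect of over 50% in size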
Outline: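 CellTiter-Glo luminescence (cellular ATP) after 24 h compound exposure at 37 C in complete medium; 2500 cells/well, 5 h settling beforehand. Concentration-response fitted to standard Hill equation for AC50. Tetraoctylammonium bromide served as positive control.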

[10] = Cell Viability - LYMP2-004 (AID 966); note: nearly all actives have a fitted effect of over 65% in size
Outline: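 qHTS cytotoxicity: human lymphoblastoid line, 24 hr compound treatment, 37 C, complete medium. Viability read as cellular ATP via luciferase luminescence; tetraoctylammonium bromide served as positive control.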

[11] = Cell Viability - LYMP2-005 (AID 967); note: series mostly up to about 92 µM
Outline: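 Steps: seed 2500 LYMP2-005 cells/well, incubate 5 h at 37 C, add compound, incubate 24 h at 37 C, add CellTiter-Glo, wait 30 min at RT, read luminescence. Concentration-response data fitted to Hill equation for AC50.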

[12] = Cell Viability - LYMP2-009 (AID 968); note: series mostly up to about 92 µM; nearly all actives have a fitted effect of over 55% in size
[13] = Cell Viability - LYMP2-011 (AID 969); note: nearly all actives have a fitted effect of over 60% in size
Outline: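 In this qHTS cytotoxicity format, compounds are tested across concentrations on human lymphoblastoid cells in complete medium for 24 hours at 37 C. Viability is taken as cellular ATP measured by luciferase luminescence.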

[14] = Cell Viability - LYMP2-013 (AID 970); note: series mostly up to about 92 µM; nearly all actives have a fitted effect of over 55% in size
Outline: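 Cytotoxicity is scored as a concentration-dependent drop in intracellular ATP in human lymphoblastoid cells after 24 hr compound exposure at 37 C. ATP is quantified by luciferase luminescence, and AC50 values come from Hill-equation modeling.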

[15] = Cell Viability - LYMP2-015 (AID 971); note: nearly all actives have a fitted effect of over 55% in size
Outline: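 Cells are seeded at 2500 per well and incubated 5 hr at 37 C. Compounds are added across a concentration series for 24 hr at 37 C. CellTiter-Glo is added, and luminescence is read after 30 min at room temperature.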

[16] = Cell Viability - LYMP2-017 (AID 972); note: series mostly up to about 92 µM; nearly all actives have a fitted effect of over 55% in size
Outline: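 Cytotoxicity is scored as a concentration-dependent drop in cellular ATP in a human lymphoblastoid line after 24 hr treatment at 37 C. Values are AC50s from Hill-equation modelling.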

[17] = Cell Viability - LYMP2-023 (AID 975)
Outline: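 Steps: seed 2500 human lymphoblastoid cells per well, incubate 5 hr at 37 C, add compound for 24 hr at 37 C, add CellTiter-Glo, hold 30 min at room temperature, read luminescence. AC50 derived by Hill modelling.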

[18] = Cell Viability - LYMP2-025 (AID 976); note: series mostly up to about 92 µM
Outline: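 Acute cytotoxicity is scored as a concentration-dependent fall in intracellular ATP, measured by luciferase luminescence, in human lymphoblastoid LYMP2-025 cells exposed to compound for 24 hours at 37 C. AC50 values come from standard Hill fits.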

[19] = Cell Viability - LYMP2-002 (AID 977); note: series mostly up to about 92 µM
Outline: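 Human lymphoblastoid cells (2500/well) in complete medium were preincubated 5 hr at 37 C, then exposed to compounds for 24 hr at 37 C. Intracellular ATP was read by CellTiter-Glo luminescence; AC50 came from Hill-equation concentration-response fits.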

[20] = Cell Viability - LYMP2-006 (AID 978); note: series mostly up to about 92 µM; nearly all actives have a fitted effect of over 60% in size
Outline: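 qHTS, 1536-well; 2500 cells/well, 5 hr 37 C; cpd 24 hr 37 C; CellTiter-Glo 30 min RT; luminescence. Tetraoctylammonium bromide pos. ctrl. AC50 via Hill eqn.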

[21] = Cell Viability - LYMP2-007 (AID 979)
Outline: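 Cells are seeded at 2500 per well and rested 5 hr. Compounds are then added over a concentration series for 24 hr at 37 C. CellTiter-Glo is added for 30 min at room temperature before luminescence reading.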

[22] = Cell Viability - LYMP2-008 (AID 980); note: nearly all actives have a fitted effect of over 60% in size
Outline: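 Cells seeded at 2500/well and rested 5 hr at 37 C; compounds added over a concentration range and incubated 24 hr at 37 C; CellTiter-Glo added, 30 min at room temperature; luminescence read and AC50 fitted with Hill model.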

[23] = Cell Viability - LYMP2-010 (AID 981); note: nearly all actives have a fitted effect of over 55% in size
Outline: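 Steps: seed 2500 LYMP2-010 cells per well; incubate 5 hr at 37 C; add compound; incubate 24 hr at 37 C; add CellTiter-Glo, wait 30 min at room temperature; read luminescence. Concentration-response fitted to Hill equation for AC50.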

Measured: Potency

CCCOC(=O)c1ccccc1C(=O)OCCC
inactive: all assays above
